Source: PubChem (National Center for Advancing Translational Sciences (NCATS))
Pf Dd2 inh: blocks in vitro growth of P. falciparum Dd2 | P. falciparum Dd2 growth, SYBR Green, 72 h | Potency, µM (highest dose often 28.9 µM), hits mostly inhibitors | 120,000 compounds, 4.3% hits | AID 1347417; active means well fitted inhibition curve with a large enough effect; further: nearly all actives have a fitted effect of over 65% in size
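Readout: SYBR Green fluorescence, 485 nm excitation, 535 nm emission, after ~16 h lysis at 37C. Before that, Dd2-infected red cells (2.5% hematocrit) grew 72 h with compound, 29 uM top final concentration.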
Each line names hits and unclear results; the compound was inactive in the other large screens. The entries come from a sample that favours hits as a whole.

Cc1nc(-c2cccs2)cc([C@H]2CN3CC[C@H]2C[C@@H]3CNC(=O)Nc2cccc(C(F)(F)F)c2)n1	Pf Dd2 inh 8.9µM
Cn1cc(-c2ccccc2F)c2nc(COc3ccccc3)cn2c1=O	none
CCOC(=O)c1oc2ccc(S(=O)(=O)N3CCC(c4noc(C5CC5)n4)C3)cc2c1C (configuration not stated)	none
CCCNC(=O)OC[C@H]1C[C@@H]2CCN1C[C@@H]2c1cc(C(CC)CC)nc(-c2ccncc2)n1	Pf Dd2 inh 1.4µM
Cc1noc([C@@H]2CN(C(=O)CCc3nc4ccccc4[nH]3)C[C@H]2C(N)=O)n1	none
CCC(CC)c1cc([C@H]2CN3CC[C@H]2C[C@@H]3COC(=O)Nc2ccccc2)nc(-c2ccncc2)n1	none
COCCCNC(=O)c1ccc(-n2c(-c3ccccc3)cc3c2CCCCC3)cc1	Pf Dd2 inh 5µM
CCCc1ccc(S(=O)(=O)N2CCC(n3cnnc3C)CC2)cc1	none
COc1cccc(NC(=O)c2cc3c(N4CCCC4)nc(C)cn3n2)c1	none
Cc1ccc(Cl)cc1N1CCN(C(=O)Cn2cnc3onc(-c4ccc(F)cc4)c3c2=O)CC1	none
CN(CCN1CCCCCC1)C(=O)c1cc(COc2ccccc2)[nH]n1	Pf Dd2 inh 7.9µM
O=C(O)C1=NOC2CN(Cc3ccc(F)c(F)c3F)CC12 (configuration not stated)	none
Cn1nc(C2CCN(C(=O)CCC3CCCC3)CC2)c2c1CCOC2	none
FC1(F)CN[C@H](c2nc(-c3ncccn3)no2)C1	none
Cc1cccc(Nc2nnc(-c3ccc(C)c(S(=O)(=O)N4CCCCC4)c3)c3ccccc23)c1	none
O=C(Nc1ccc(C2(C(=O)NCc3ccc4c(c3)OCO4)CCCCC2)cc1)C1CC1	Pf Dd2 inh 13µM
O=C(c1ccn[nH]1)N(CC1CCN(Cc2ccccc2F)CC1)CC1CCCO1 (configuration not stated)	none
Cc1ccc(Cl)cc1N1CCN(C(=O)c2ccc3c(c2)N(Cc2ccc(F)cc2)CCS3)CC1	Pf Dd2 inh 7.9µM
O=C(c1ccc2c(c1)N(Cc1ccc(F)cc1)CCS2)N1CCN(c2ccccc2)CC1	Pf Dd2 inh 10µM
CC(C)NC(=O)c1ccc(-n2c(-c3ccccc3)cc3c2CCCCC3)cc1	none
O=C(NC1CC(c2nnc(CO)n2C2CC2)C1)c1n[nH]c2c1COCC2 (configuration not stated)	none
CN1CCCC1c1nc(C2CN(S(=O)(=O)Cc3cccc(F)c3)C2)no1 (configuration not stated)	none
C=CCNC(=O)CCc1c(C)nn(-c2ccccc2)c1Oc1ccccc1F	none
CCCc1nnc(C[C@@H]2C[C@@H](C(C)C)[C@H](CN3CCC(CO)CC3)C=C2C)o1	Pf Dd2 inh 10µM
COc1cccc(C(=O)N2CCCC(c3nn(-c4ccc(Cl)cc4)c(=O)[nH]3)C2)c1 (configuration not stated)	none
O=C(NCc1ccccc1)N1CCC(N2CC(OCC3CC3)C23CCOCC3)CC1 (configuration not stated)	none
CC(C)CCNC(=O)C1(CCO)CCN(c2ncccn2)C1 (configuration not stated)	none
Cc1nc(-c2ccccc2Br)cc([C@H]2CN3CC[C@H]2C[C@@H]3CNC(=O)NC2CCCCC2)n1	none
Cc1noc(C)c1S(=O)(=O)N1CCCC(Cc2nncn2C)C1 (configuration not stated)	none
CCCc1nnc([C@H]2CCN(Cc3ccc(NC(C)=O)cc3)C2)o1	none
O=C1NC2(CCN(Cc3ccccc3C(F)(F)F)CC2)Oc2ccccc21	none
CC(C)CCNC(=O)N1CCC(N2CC3CC(C2)[C@H]2CCCC(=O)N2C3)CC1 (some centres not stated)	none
CN(CCO)CC1(O)CCCN(Cc2cccc(F)c2F)C1=O (configuration not stated)	none
O=C(c1ccccc1OC(F)(F)F)N1CCC2(CC1)CC(O)CCO2 (configuration not stated)	none
Cc1ccc(C)c(Nc2nnc(-c3ccc(C)c(S(=O)(=O)N4CCN(C)CC4)c3)c3ccccc23)c1	none
Cc1cnc(C(=O)N2CCC(C(=O)N3CCCCCCNC(=O)CC3)CC2)cn1	none
COc1ccc(Cn2c(=O)[nH]c3cc(C(=O)N4CCN(c5cc(C)ccc5C)CC4)ccc3c2=O)cc1	none
CC1=C[C@@H](CN2CCC(C(N)=O)CC2)[C@H](C(C)C)C[C@H]1Cc1nnc(C)o1	none
N#Cc1ccc(CNC2(Cc3cc(-c4ccc(F)cc4)on3)COC2)cc1	none
CCOc1ccc(-n2c(Cc3ccccc3)nnc2SCc2nc(-c3ccccc3C)no2)cc1	none
CCC(C)NC(=O)C(NC(=O)c1ccc(C)cc1)C1CCN(C(=O)C(C)C)CC1 (configuration not stated)	none
COc1ccc(NC(=O)N[C@@H]2C=C[C@@H](c3c(C)nn(-c4ccccn4)c3C)C2)cc1	none
O=C(O)c1ccc2nc(-c3cc4cccc(O)c4oc3=O)[nH]c2c1	none
Cc1cccc(NC(=O)CN2C(=O)C(c3ccccc3)=NC23CCCC3)c1C	none
CCS(=O)(=O)Nc1ccc(C2(C(=O)Nc3cccc(F)c3C)CCCCC2)cc1	Pf Dd2 inh 11µM
O=C1N(Cc2cccc(F)c2F)CCCC1(O)CN1CCNCC1 (configuration not stated)	none
COCCN1C(=O)[C@H]2CN(C(=O)c3ccncc3)C[C@H]2C1=O	none
CCC(CC)c1cc([C@H]2CN3CC[C@H]2C[C@@H]3CNC(=O)c2ccc(N(C)C)cc2)nc(-c2ccncc2)n1	none
CCc1nnc(NC(=O)C2CC(=O)N(c3n[nH]c4cc(Br)ccc34)C2)s1 (configuration not stated)	none
Cn1nc(-c2ccc3ccccc3c2)cc1[C@H]1CN2CC[C@H]1C[C@@H]2CNC(=O)COc1ccccc1	none
N#Cc1cccc(C(=O)N2CCCCCCNC(=O)CC2)c1	none
CCOc1ccc(CCNC(=O)c2ccc(-n3c(C)cc4c3CCCC4)cc2)cc1OCC	Pf Dd2 inh 7.9µM
Cc1noc(-c2ccc(OC3CN(C(=O)NCCc4ccccc4)C3)cc2)n1	none
O=C(c1cccnc1)N1CCCC(c2noc(COc3ccccc3F)n2)C1 (configuration not stated)	none
O=C1CCCCC(C(=O)O)N1 (configuration not stated)	none
CC(C)C1=NOC2(CCN(C(=O)c3ccccn3)C2)C1 (configuration not stated)	none
Cc1ccc2ncc(S(=O)(=O)c3ccccc3)c(N3CCCCC3C)c2c1 (configuration not stated)	Pf Dd2 inh 10µM
Cc1cc(CNC(=O)c2cc(C(C)C)n3ncnc3n2)c2[nH]c(C)c(C)c2c1	Pf Dd2 inh 8.9µM
O=C1CCC(CCC(=O)N2CCCC2c2ccc(F)cc2)(Cc2cccc3ccccc23)N1 (configuration not stated)	none
CC1CCc2nn3ccn(CC(=O)Nc4cccc(Cl)c4)c(=O)c3c2C1 (configuration not stated)	none
CS(=O)(=O)N[C@H]1[C@H](O)[C@H](O)C[C@@H]1c1ccccc1	none
COCCNC(=O)c1cnn(-c2ccc(C)cc2C)c1C1CCN(C(=O)OC(C)(C)C)CC1	none
CCc1ccc(CNC(=O)CN2C(=O)NC3(CCCCC3)C2=O)cc1	none
Cc1ccc2nc(COCC(=O)N[C@H]3CC[C@@H]4CCC[C@@H]43)[nH]c2c1	none
CSc1nccc(-c2cc(NCc3cccnc3)nc3[nH]ccc23)n1	Pf Dd2 inh 10µM
